Screening results: PubChem BioAssay, Broad Institute
Calb FLC = affects C. albicans growth with fluconazole; C. albicans CaCi-2 (fluconazole-resistant clinical isolate) + fluconazole, Alamar Blue growth, 48 h; growth inhibition, % (concentration not given with the values); 300,000 tested, 0.57% active;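 active means growth inhibition above about 58% in most replicates, limit read from the data, passing the limit was not always enough; inconclusive means exactly half the replicates above a set limit; inactive means most replicates below a set limit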;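 further: all wells also contain fluconazole at 8 µg/ml as a sub-toxic cotreatment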
Beta apoptosis = beta cell apoptosis inhibition; 300,000 tested, 0.8% active; INS-1E cytokine-induced death, ATP luminescence, 48 h; percent of positive-control rescue, neutral wells zero; protection from apoptosis, % (concentration not given with the values); AID 435005;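 active means Every replicate reaches about 75%, or at least half do and their mean reaches it too, limit read from the data; inconclusive means At least half of replicates reach the limit but their mean does not; inactive means Under half of replicates reach the limit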;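 further: higher means more ATP so stronger rescue from cytokine killing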
Shn3 3UTR inh = reduces Shn3 3'UTR luciferase signal in osteoblasts | inhibition, % at 12.5 µM | Clone20 osteoblast Shn3 3'UTR firefly luciferase, 24 h | 360,000 tested, 0.52% active | AID 588674;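 active means mean inhibition of at least 75% with every replicate also reaching 75%; inconclusive means mean inhibition at least 75% but some replicate below; inactive means mean inhibition below 75%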
PfHsp90 yeast 2 = inhibits growth of yeast expressing Plasmodium falciparum Hsp90. S. cerevisiae expressing PfHsp90, BacTiter-Glo ATP, 48 h; yeast lacking PDR1 and PDR3 efflux regulators. AID 504621. inhibition, % at 9.4 µM. 310,000 tested, 0.32% active;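 active means every replicate shows inhibition above about 80%, whatever the replicate mean, limit read from the data; inconclusive means mean inhibition reaches the set limit but some replicate falls short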
CSC inhib = blocks cancer stem cells; cancer stem cell-like cells viability, luminescence; 300,000 tested, 1.1% active; inhibition, % at 7.5 µM; in the data active means inhibition above about 75%; inconclusive means no clear call, values can overlap the other calls; tested in HMLE shEcad cells
Numbers stand for hits. Most compounds without a hit are left out; they make up all but 2.2% or so of the library.

How did COc1c(OC(C)=O)ccc(/C=C/c2ccc3cccc(OCc4ccccc4)c3n2)c1[N+](=O)[O-] do in these assays?
Calb FLC: inactive; Beta apoptosis: inactive; Shn3 3UTR inh: inactive; PfHsp90 yeast 2: inactive; CSC inhib: 87

How did N#CC1=C(N)N2C(=C(C#N)C1c1cccc(Br)c1)Nc1ccccc12 (configuration not stated) do in these assays?
Calb FLC: inactive; Beta apoptosis: 100; Shn3 3UTR inh: 88; PfHsp90 yeast 2: inactive; CSC inhib: inactive

What do the screens show for `COc1ccc(CN2CCC(=O)N([C@H](CO)c3ccccc3)CC2)cc1`?
Calb FLC: inactive; Beta apoptosis: inactive; Shn3 3UTR inh: inactive; PfHsp90 yeast 2: inactive; CSC inhib: inactive

Results for O=C(C[n+]1cc(-c2ccc(Cl)c(Cl)c2)n2c1CCC2)N1c2ccccc2Sc2ccccc21 ?
Calb FLC: 107; Beta apoptosis: inactive; Shn3 3UTR inh: inactive; PfHsp90 yeast 2: inactive; CSC inhib: inactive

How did O=C(Nc1ccc(F)c(Cl)c1)c1ccc2sc([C@@H]3O[C@H](CO)[C@H](O)[C@H](O)[C@H]3O)nc2c1 do in these assays?
Shn3 3UTR inh: inactive

Results for Cc1ccccc1Cn1cnc2c(cnn2C(C)(C)C)c1=O ?
Calb FLC: inactive; Beta apoptosis: inactive; Shn3 3UTR inh: inactive; PfHsp90 yeast 2: inactive; CSC inhib: inactive

Results for CCOC(=O)C1=C(C)c2ccccc2OC1(C(=O)OCC)C(C)C (configuration not stated) ?
Shn3 3UTR inh: inactive; PfHsp90 yeast 2: inactive

How did C/C(=N\NC(=O)c1ccc(NS(=O)(=O)c2cccs2)cc1)c1ccccn1 do in these assays?
Calb FLC: inactive; Beta apoptosis: 86; CSC inhib: inactive

Results for COc1ccc(S(=O)(=O)/N=C2\C=C(Nc3ccc(O)cc3)C(=O)c3ccccc32)cc1 ?
Calb FLC: inactive; Beta apoptosis: 111; Shn3 3UTR inh: 97; PfHsp90 yeast 2: inactive

How did COc1ccc(C(C(=O)NC2CCCCC2)N(C(=O)CCl)c2ccc(C)cc2)cc1 (configuration not stated) do in these assays?
Calb FLC: inactive; Beta apoptosis: inactive; Shn3 3UTR inh: inactive; PfHsp90 yeast 2: inactive; CSC inhib: inactive

How did COc1cc(C(=O)NCc2nnc(SCC(=O)Nc3cccc(C(F)(F)F)c3)o2)cc(OC)c1OC do in these assays?
Calb FLC: inactive; Beta apoptosis: inactive; Shn3 3UTR inh: inactive; PfHsp90 yeast 2: inactive; CSC inhib: inactive

What do the screens show for `Cc1ccc(NC2=C/C(=N/S(=O)(=O)c3cccs3)c3ccccc3C2=O)cc1C`?
Calb FLC: inactive; Beta apoptosis: 80; Shn3 3UTR inh: inactive; PfHsp90 yeast 2: inactive; CSC inhib: inactive

What do the screens show for `CC(=O)Nc1ccc(-n2c(=O)c3ccccc3c3ccccc3c2=O)cc1`?
Calb FLC: inactive; Beta apoptosis: inactive; Shn3 3UTR inh: inactive; PfHsp90 yeast 2: inactive; CSC inhib: inactive

How did CC(C)C(=O)NC(c1ccco1)c1ccc2cccnc2c1O (configuration not stated) do in these assays?
Calb FLC: 98; Beta apoptosis: 117; Shn3 3UTR inh: inactive; PfHsp90 yeast 2: inactive; CSC inhib: inactive

What do the screens show for `O=C(NCCNC(=O)Oc1cccc2ccccc12)Oc1cccc2ccccc12`?
Shn3 3UTR inh: 90; PfHsp90 yeast 2: inactive

How did Oc1ccc(CN2CCCCC2)c2cccnc12 do in these assays?
Calb FLC: 103.0; Beta apoptosis: inactive; Shn3 3UTR inh: inactive; PfHsp90 yeast 2: inactive; CSC inhib: inactive

How did CCOc1ccc(NC(=O)N2CCC(c3nc4ccccc4[nH]3)CC2)cc1 do in these assays?
Calb FLC: inactive; Beta apoptosis: inactive; Shn3 3UTR inh: inactive; PfHsp90 yeast 2: inactive; CSC inhib: inactive

How did COc1ccc(N2C(=S)N=C(Nc3cccc(C)c3)C23CCCCC3)cc1 do in these assays?
Calb FLC: inconclusive; Beta apoptosis: inactive; Shn3 3UTR inh: inactive; PfHsp90 yeast 2: inactive; CSC inhib: inactive

Results for CC(C)(C)NC(=O)/C(=C/c1ccco1)c1ccccc1 ?
Calb FLC: inactive; Beta apoptosis: inactive; Shn3 3UTR inh: inactive; PfHsp90 yeast 2: inactive

How did COc1ccc(Nc2nc(N3CCCC3)c3ccccc3n2)cc1 do in these assays?
Calb FLC: inactive; Beta apoptosis: 81; Shn3 3UTR inh: 87; PfHsp90 yeast 2: inactive; CSC inhib: inactive

Results for O=c1c2c(nc3c(-c4ccc(Cl)cc4)c[nH]n13)CCCC2 ?
Calb FLC: inactive; Beta apoptosis: 93; Shn3 3UTR inh: inactive; PfHsp90 yeast 2: inactive

What do the screens show for `COc1ccc(N(C(=O)c2ccncc2)S(=O)(=O)c2ccccc2)cc1`?
Calb FLC: inactive; Beta apoptosis: inactive; Shn3 3UTR inh: inactive; PfHsp90 yeast 2: 194; CSC inhib: inactive

Results for CC(C)(C)OC(=O)n1cccc1/C=C1\c2ccccc2C(=O)N1c1ccccc1 ?
Shn3 3UTR inh: inactive; PfHsp90 yeast 2: inactive

How did O=C(O)CC1(CC(=O)Nc2ccc(F)c(Cl)c2)CCCCC1 do in these assays?
Calb FLC: inactive; Shn3 3UTR inh: inactive; CSC inhib: inactive

How did N#CC1=C(N)N2C(=C(C#N)C1c1ccc(Br)cc1)Nc1ccccc12 (configuration not stated) do in these assays?
Calb FLC: inactive; Beta apoptosis: 109; CSC inhib: 114

Results for Cc1ccccc1CS(=O)(=O)c1ncc(Cl)c(C(=O)Nc2ccc(F)cc2)n1 ?
Calb FLC: inactive; Beta apoptosis: inactive; Shn3 3UTR inh: 95; PfHsp90 yeast 2: 114; CSC inhib: 98

What do the screens show for `FC(F)(F)c1nc2ccccc2n2c(-c3ccc(Cl)cc3)nnc12`?
Calb FLC: inactive; Beta apoptosis: 100.6; Shn3 3UTR inh: inactive; PfHsp90 yeast 2: inactive

Results for S=c1[nH]nc(C2CCCCC2)n1/N=C/C=C/c1ccccc1 ?
Calb FLC: inconclusive; Beta apoptosis: inactive; Shn3 3UTR inh: inactive; PfHsp90 yeast 2: inactive; CSC inhib: inactive

What do the screens show for `O=C(N/N=C/c1ccc(F)cc1)c1c(O)c2ccccc2[nH]c1=O`?
Calb FLC: inactive; Beta apoptosis: inactive; Shn3 3UTR inh: inactive; PfHsp90 yeast 2: inactive; CSC inhib: inactive

Results for CC1CCCN(C(=O)c2ccc(S(=O)(=O)N3CCC(c4nc5ccccc5s4)CC3)cc2)C1 (configuration not stated) ?
Calb FLC: inactive; Beta apoptosis: inactive; Shn3 3UTR inh: inactive; PfHsp90 yeast 2: inactive; CSC inhib: inactive

Results for O=C(c1ccccc1)N1CCN(Cc2c[nH]c3ccccc23)CC1 ?
Calb FLC: inactive; Beta apoptosis: inactive; Shn3 3UTR inh: inactive; PfHsp90 yeast 2: inactive; CSC inhib: inactive

What do the screens show for `CC(C)NC(=O)c1ccc2c(c1)N(Cc1ccccc1)C(=O)C(C)(C)O2`?
Calb FLC: inactive; Beta apoptosis: inactive; Shn3 3UTR inh: inactive; PfHsp90 yeast 2: inactive; CSC inhib: inactive

Results for CC[C@@H]1CC=C[C@H]2[C@H]1C(=O)N(Cc1ccccc1)[C@H]2c1ccoc1 ?
Calb FLC: inactive; Beta apoptosis: inactive; Shn3 3UTR inh: inactive; CSC inhib: 86.4

What do the screens show for `N#CCNc1ccc([N+](=O)[O-])cc1C#N`?
Calb FLC: inactive; Beta apoptosis: inactive; Shn3 3UTR inh: inactive; PfHsp90 yeast 2: inactive; CSC inhib: inactive
